Measurements published in PubChem BioAssay.
Calls of active or inactive are those of the source.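 How the source made its calls: active means Her2 level under about 52% in both replicate screens, with viability over 70% of control (limit read from the data); inconclusive means Her2 under the limit in one screen only, or viability under 70%; inactive means Her2 level above the set limit.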

Tested on: not listed separately
Experiment: reducers of endogenous Her2 protein level, primary screen, SKBR3 breast tumor cells, AlphaScreen, ATP viability (AID 461);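 on viability: percent of carrier control wells set as 100% viability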
Settings: 18-24 h, measured here: SKBR3 viability, ATP luminescence, at 10 µM

| Compound | viability [%] |
| --- | --- |
| COc1ccc(-c2noc(COc3ccc4ccccc4c3Br)n2)cc1OC | 129 |
| CC(=O)c1ccc(NC2OC(C)C(O)C(O)C2O)cc1 (stereo not given) | 121 |
| CSc1nc(C)cc(OCC(=O)N2CCOCC2)n1 | 130 |
| O=C(CCCn1c(=S)[nH]c2ccccc2c1=O)N1CCCCC1 | 86 |
| CN(C(=O)c1ccccn1)c1nnc(-c2ccncc2)s1 | 118 |
| CC(C)(C)OC(=O)N1CC(O)CC1C(=O)OCC(=O)c1ccc(Cl)cc1 (stereo not given) | 95 |
| Cc1csc(SCc2nc3sc4c(c3c(=O)[nH]2)CCC4)n1 | 116 |
| CCC(C)NC(=O)CC1Oc2ccc(C)cc2NC1=O (stereo not given) | 105 |
| CCSc1nc(C)nc2c1oc1ccccc12 | 78.5 |
| CC1=C(C)[N+](=O)C2CCCCC2N1[O-] (stereo not given) | 89 |
| O=c1[nH]c2c(s1)C(c1ccco1)C1C3CCC(C3)C1S2 (stereo not given) | 100 |
| CC1CCCCC1NC(=O)C1CCN(C(=O)NC2CCCCC2)CC1 (stereo not given) | 94.5 |
| COc1cccc(OC)c1C(=O)N1CCN(S(=O)(=O)c2ccc(C)cc2)CC1 | 103 |
| Cc1nnc(SCc2cc(=O)[nH]c(N3CCCCC3)n2)s1 | 94 |
| CCc1[nH]nc2c1C(c1cccc(OC(=O)N3CCOCC3)c1)C(C#N)=C(N)O2 (stereo not given) | 133 |
| CS(=O)(=O)c1ccc2nc(NC(=O)c3cccs3)sc2c1 | 99 |
| COc1ccc(C(=O)N2CCN(S(=O)(=O)c3cc(Cl)ccc3OC)CC2)cc1 | 108 |
| COC(=O)c1cccc(NC(=O)Cc2coc3cc(OC)ccc23)c1 | 102 |
| CCOC(=O)N1CCN(C(=O)CN2C(=O)COc3ccc(C)cc32)CC1 | 98 |
| CCNc1nc(N2CCCCC2)nc(-n2nnc(C(=O)OCC)c2C)n1 | 162 |

| Compound | viability [%] |
| --- | --- |
| O=c1c2c3nc4ccccc4nc3n(CC3CCCO3)c2ncn1CCc1ccccc1 (stereo not given) | 97 |
| COc1ccc(CC(NC(C)=O)C(=O)NC2CCN(C(=O)Nc3ccc(C#N)cc3)CC2)cc1OC (stereo not given) | 93 |
| O=S(=O)(c1ccc(Br)s1)N1CCCCC1 | 96.5 |
| C/C(N)=C(/C#N)C(=O)COC(=O)c1cc(C)n(-c2ccc(F)cc2)c1C | 91 |
| COc1cccc(Nc2cc(C)nc3ccccc23)c1 | 77 |
| O=S(=O)(c1ccc(-c2csc(-c3cccnc3)n2)cc1)N1CCCCC1 | 106 |
| O=C(O)CCc1ccc(-c2ccc(Br)cc2)n1CC(=O)O | 102 |
| COc1ccc(N(CC(=O)NC2CCCC2)C(=O)Cn2nnc(-c3ccc(C)cc3)n2)cc1 | 79 |
| CCOc1cc(C(=O)N(C)c2ccccc2)cc(OCC)c1OCC | 108 |
| COc1ccc(C(=O)Nc2ccc(C)cn2)c(OC)c1 | 73.5 |
| CN(C)c1nc(SCCOC(=O)c2ccccc2)nc(N(C)C)n1 | 96 |
| NC(=O)C1CCN(CC(=O)N2c3ccccc3CCc3ccccc32)CC1 | 117 |
| CCCC(c1nnnn1Cc1ccc(OC)cc1)N1CCN(c2ccccc2OC)CC1 (stereo not given) | 103 |
| CCN1C(=O)c2cccc3c(NC(=O)c4ccc5c(c4)OCCO5)ccc1c23 | 108 |
| CCN1C(=O)Cc2cc(S(=O)(=O)N3CCOCC3)ccc21 | 105 |
| CCOc1ccccc1NC(=O)CN(c1ccc(C)cc1)S(=O)(=O)c1c(C)noc1C | 133 |
| O=C(OCCCN1CCCC1)C1(c2ccccc2)CCCC1 | 82.5 |
| COCCn1c(NCc2ccc(C)cc2)nc2c1c(=O)[nH]c(=O)n2C | 108 |
| CCCN1C2CCCC1CC(NC(=O)Nc1cccc(C(C)=O)c1)C2 (stereo not given) | 105 |
| O=C(COC(=O)c1ccccc1O)Nc1ccc(OC(F)F)cc1 | 78 |

Biological target: Receptor tyrosine-protein kinase erbB-2 (Homo sapiens) (UniProt P04626)
Experiment: as above
Settings: 18-24 h, at 10 µM, stronger effect = lower value

Receptor tyrosine-protein kinase erbB-2 (Homo sapiens), sequence (P04626 whole entry, looked up): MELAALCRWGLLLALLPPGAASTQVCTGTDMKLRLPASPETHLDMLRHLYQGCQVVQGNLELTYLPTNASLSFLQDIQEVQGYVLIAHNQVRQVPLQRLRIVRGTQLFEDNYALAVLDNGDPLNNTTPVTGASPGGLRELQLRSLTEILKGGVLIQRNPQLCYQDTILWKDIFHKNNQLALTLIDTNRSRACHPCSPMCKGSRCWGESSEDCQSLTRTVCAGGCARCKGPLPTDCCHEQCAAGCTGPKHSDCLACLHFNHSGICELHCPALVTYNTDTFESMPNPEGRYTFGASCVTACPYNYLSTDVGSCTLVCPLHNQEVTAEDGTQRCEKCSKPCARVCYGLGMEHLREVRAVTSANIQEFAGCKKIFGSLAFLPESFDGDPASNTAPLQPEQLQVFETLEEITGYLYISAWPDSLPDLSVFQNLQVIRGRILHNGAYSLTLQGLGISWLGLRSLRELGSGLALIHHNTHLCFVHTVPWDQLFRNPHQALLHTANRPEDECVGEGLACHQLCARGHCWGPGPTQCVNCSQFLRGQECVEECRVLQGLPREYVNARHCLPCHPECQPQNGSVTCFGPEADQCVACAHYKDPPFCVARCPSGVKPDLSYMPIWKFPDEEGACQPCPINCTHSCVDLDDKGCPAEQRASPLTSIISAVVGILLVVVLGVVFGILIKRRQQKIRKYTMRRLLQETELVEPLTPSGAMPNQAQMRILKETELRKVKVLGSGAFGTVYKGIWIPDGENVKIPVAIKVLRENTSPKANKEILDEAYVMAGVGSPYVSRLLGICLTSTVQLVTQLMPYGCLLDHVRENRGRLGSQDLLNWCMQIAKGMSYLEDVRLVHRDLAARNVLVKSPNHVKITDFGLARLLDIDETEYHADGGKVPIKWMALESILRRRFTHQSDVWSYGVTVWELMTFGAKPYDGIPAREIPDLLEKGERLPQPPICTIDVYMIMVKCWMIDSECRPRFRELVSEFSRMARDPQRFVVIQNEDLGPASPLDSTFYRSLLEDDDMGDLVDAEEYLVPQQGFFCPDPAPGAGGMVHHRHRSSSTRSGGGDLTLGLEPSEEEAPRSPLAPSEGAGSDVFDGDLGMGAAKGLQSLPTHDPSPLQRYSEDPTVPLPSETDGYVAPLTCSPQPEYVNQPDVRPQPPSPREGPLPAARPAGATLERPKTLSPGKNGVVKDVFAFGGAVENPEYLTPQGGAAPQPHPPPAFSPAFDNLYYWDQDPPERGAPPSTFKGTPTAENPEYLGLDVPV

| Compound | Her2 level |
| --- | --- |
| COc1ccc(-c2noc(COc3ccc4ccccc4c3Br)n2)cc1OC | 104% (inactive) |
| CC(=O)c1ccc(NC2OC(C)C(O)C(O)C2O)cc1 (stereo not given) | 112% (inactive) |
| CSc1nc(C)cc(OCC(=O)N2CCOCC2)n1 | 112% (inactive) |
| O=C(CCCn1c(=S)[nH]c2ccccc2c1=O)N1CCCCC1 | 108% (inactive) |
| CN(C(=O)c1ccccn1)c1nnc(-c2ccncc2)s1 | 92.5% (inactive) |
| CC(C)(C)OC(=O)N1CC(O)CC1C(=O)OCC(=O)c1ccc(Cl)cc1 (stereo not given) | 91% (inactive) |
| Cc1csc(SCc2nc3sc4c(c3c(=O)[nH]2)CCC4)n1 | 122% (inactive) |
| CCC(C)NC(=O)CC1Oc2ccc(C)cc2NC1=O (stereo not given) | 99% (inactive) |
| CCSc1nc(C)nc2c1oc1ccccc12 | 82% (inactive) |
| CC1=C(C)[N+](=O)C2CCCCC2N1[O-] (stereo not given) | 112% (inactive) |
| O=c1[nH]c2c(s1)C(c1ccco1)C1C3CCC(C3)C1S2 (stereo not given) | 80% (inactive) |
| CC1CCCCC1NC(=O)C1CCN(C(=O)NC2CCCCC2)CC1 (stereo not given) | 108% (inactive) |
| COc1cccc(OC)c1C(=O)N1CCN(S(=O)(=O)c2ccc(C)cc2)CC1 | 108% (inactive) |
| Cc1nnc(SCc2cc(=O)[nH]c(N3CCCCC3)n2)s1 | 86.5% (inactive) |
| CCc1[nH]nc2c1C(c1cccc(OC(=O)N3CCOCC3)c1)C(C#N)=C(N)O2 (stereo not given) | 124% (inactive) |
| CS(=O)(=O)c1ccc2nc(NC(=O)c3cccs3)sc2c1 | 74.5% (inactive) |
| COc1ccc(C(=O)N2CCN(S(=O)(=O)c3cc(Cl)ccc3OC)CC2)cc1 | 100% (inactive) |
| COC(=O)c1cccc(NC(=O)Cc2coc3cc(OC)ccc23)c1 | 96.5% (inactive) |
| CCOC(=O)N1CCN(C(=O)CN2C(=O)COc3ccc(C)cc32)CC1 | 94.5% (inactive) |
| CCNc1nc(N2CCCCC2)nc(-n2nnc(C(=O)OCC)c2C)n1 | 94% (inactive) |

| Compound | Her2 level |
| --- | --- |
| O=c1c2c3nc4ccccc4nc3n(CC3CCCO3)c2ncn1CCc1ccccc1 (stereo not given) | 83.5% (inactive) |
| COc1ccc(CC(NC(C)=O)C(=O)NC2CCN(C(=O)Nc3ccc(C#N)cc3)CC2)cc1OC (stereo not given) | 91.5% (inactive) |
| O=S(=O)(c1ccc(Br)s1)N1CCCCC1 | 97.5% (inactive) |
| C/C(N)=C(/C#N)C(=O)COC(=O)c1cc(C)n(-c2ccc(F)cc2)c1C | 97.5% (inactive) |
| COc1cccc(Nc2cc(C)nc3ccccc23)c1 | 83% (inactive) |
| O=S(=O)(c1ccc(-c2csc(-c3cccnc3)n2)cc1)N1CCCCC1 | 102% (inactive) |
| O=C(O)CCc1ccc(-c2ccc(Br)cc2)n1CC(=O)O | 102% (inactive) |
| COc1ccc(N(CC(=O)NC2CCCC2)C(=O)Cn2nnc(-c3ccc(C)cc3)n2)cc1 | 99.5% (inactive) |
| CCOc1cc(C(=O)N(C)c2ccccc2)cc(OCC)c1OCC | 131% (inactive) |
| COc1ccc(C(=O)Nc2ccc(C)cn2)c(OC)c1 | 77% (inactive) |
| CN(C)c1nc(SCCOC(=O)c2ccccc2)nc(N(C)C)n1 | 80.5% (inactive) |
| NC(=O)C1CCN(CC(=O)N2c3ccccc3CCc3ccccc32)CC1 | 114% (inactive) |
| CCCC(c1nnnn1Cc1ccc(OC)cc1)N1CCN(c2ccccc2OC)CC1 (stereo not given) | 112% (inactive) |
| CCN1C(=O)c2cccc3c(NC(=O)c4ccc5c(c4)OCCO5)ccc1c23 | 89% (inactive) |
| CCN1C(=O)Cc2cc(S(=O)(=O)N3CCOCC3)ccc21 | 110% (inactive) |
| CCOc1ccccc1NC(=O)CN(c1ccc(C)cc1)S(=O)(=O)c1c(C)noc1C | 87% (inactive) |
| O=C(OCCCN1CCCC1)C1(c2ccccc2)CCCC1 | 117% (inactive) |
| COCCn1c(NCc2ccc(C)cc2)nc2c1c(=O)[nH]c(=O)n2C | 87.5% (inactive) |
| CCCN1C2CCCC1CC(NC(=O)Nc1cccc(C(C)=O)c1)C2 (stereo not given) | 77% (inactive) |
| O=C(COC(=O)c1ccccc1O)Nc1ccc(OC(F)F)cc1 | 123% (inactive) |
